Assay results taken from PubChem BioAssay AID1159580 (chemical genetic matrix, 2015).
Where “and” joins values, the source holds several entries; their conditions need not be identical. Identical values can stand only once. Hit rate of the full screen: of about 5,500 compounds, about 2,000 (36%) were called active. Not shown: some 18% with an inconclusive outcome. Cut-off read from the data, not from the text of the source: active = normalized growth mostly below about 0.91 (no sharp cut-off); inconclusive = no clear call, values can overlap the other calls; inactive = mostly above about 0.92. The list shows a part of the results.

Test: chemical genetic growth profiling, strain panel (AID 1159580);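 note: tested at 20 µM; growth read once vehicle control cultures reached saturation at 30 °C; 1 = growth at the plate median or of vehicle wells; lower values mean less growth of the strain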
Conditions: S. cerevisiae deletion strains, growth OD

SMILES: C/C=C(/C(=C/C)c1ccc(O)cc1)c1ccc(O)cc1
- normalized growth (locus YAL021C, strain ccr4, stronger effect = lower value): 1.02 (inactive)
- normalized growth (locus YAL026C, strain drs2, stronger effect = lower value): 0.9 (active)
- normalized growth (locus YAL030W, strain snc1, stronger effect = lower value): 0.978 (inactive)
- normalized growth (locus YBL061C, strain skt5, stronger effect = lower value): 0.974 (inactive)
- normalized growth (locus YBR009C, strain hhf1, stronger effect = lower value): 0.929 (inactive)
- normalized growth (locus YBR021W, strain FUR4, stronger effect = lower value): 0.907 (inactive)
- normalized growth (locus YBR023C, strain chs3, stronger effect = lower value): 0.968 (inactive)
- normalized growth (locus YBR171W, strain sec66, stronger effect = lower value): 0.94 (inactive)
- normalized growth (locus YBR229C, strain ROT2, stronger effect = lower value): 0.995 (inactive)
- normalized growth (locus YBR231C, strain swc5, stronger effect = lower value): 1 (inactive)
- normalized growth (locus YBR279W, strain paf1, stronger effect = lower value): 0.971 (inactive)
- normalized growth (locus YCL011C, strain gbp2, stronger effect = lower value): 0.968 (inactive)
- normalized growth (locus YCL016C, strain dcc1, stronger effect = lower value): 0.997 (inactive)
- normalized growth (locus YCL029C, strain bik1, stronger effect = lower value): 0.823 (active)
- normalized growth (locus YCL069W, strain vba3, stronger effect = lower value): 0.953 (inactive)
- normalized growth (locus YCR088W, strain abp1, stronger effect = lower value): 0.989 (inactive)
- normalized growth (locus YDL005C, strain med2, stronger effect = lower value): 0.992 (inactive)
- normalized growth (locus YDL035C, strain GPR1, stronger effect = lower value): 0.892 (inactive)
- normalized growth (locus YDL040C, strain nat1, stronger effect = lower value): 0.979 (inactive)
- normalized growth (locus YDL074C, strain BRE1, stronger effect = lower value): 0.492 (active)
- normalized growth (locus YDL101C, strain DUN1, stronger effect = lower value): 0.869 (active)
- normalized growth (locus YDL185W, strain tfp1, stronger effect = lower value): 0.844 (active)
- normalized growth (locus YDL192W, strain arf1, stronger effect = lower value): 0.567 (active)
- normalized growth (locus YDR001C, strain nth1, stronger effect = lower value): 0.962 (inactive)
- normalized growth (locus YDR069C, strain doa4, stronger effect = lower value): 0.974 (inactive)
- normalized growth (locus YDR101C, strain arx1, stronger effect = lower value): 0.846 (active)
- normalized growth (locus YDR137W, strain rgp1, stronger effect = lower value): 0.757 (active)
- normalized growth (locus YDR159W, strain sac3, stronger effect = lower value): 0.923 (inactive)
- normalized growth (locus YDR162C, strain NBP2, stronger effect = lower value): 0.561 (active)
- normalized growth (locus YDR195W, strain ref2): 0.989 (inactive)
- normalized growth (locus YDR297W, strain sur2, stronger effect = lower value): 0.952 (inactive)
- normalized growth (locus YDR318W, strain mcm21, stronger effect = lower value): 0.789 (active)
- normalized growth (locus YDR334W, strain swr1, stronger effect = lower value): 0.968 (inactive)
- normalized growth (locus YDR335W, strain msn5, stronger effect = lower value): 0.943 (inactive)
- normalized growth (locus YDR388W, stronger effect = lower value): 0.589 (active)
- normalized growth (locus YDR392W, strain spt3, stronger effect = lower value): 0.905 (inactive)
- normalized growth (locus YDR502C, strain sam2, stronger effect = lower value): 0.821 (active)
- normalized growth (locus YEL003W, strain gim4, stronger effect = lower value): 0.949 (inactive)
- normalized growth (locus YEL037C, strain rad23, stronger effect = lower value): 0.989 (inactive)
- normalized growth (locus YEL061C, strain CIN8 (second series), stronger effect = lower value): 0.973 (inactive)
- normalized growth (locus YEL061C, strain CIN8, stronger effect = lower value): 0.899 (active)
- normalized growth (locus YER015W, strain faa2, stronger effect = lower value): 0.953 (inactive)
- normalized growth (locus YER016W, strain bim1, stronger effect = lower value): 0.986 (inactive)
- normalized growth (locus YER110C, stronger effect = lower value): 0.982 (inactive)
- normalized growth (locus YER111C, strain swi4, stronger effect = lower value): 0.993 (inactive)
- normalized growth (locus YER155C, strain BEM2 (second series), stronger effect = lower value): 0.959 (inactive)
- normalized growth (locus YER155C, strain BEM2, stronger effect = lower value): 0.624 (active)
- normalized growth (locus YER167W, strain BCK2, stronger effect = lower value): 0.904 (inactive)
- normalized growth (locus YFR010W, strain ubp6, stronger effect = lower value): 0.982 (inactive)
- normalized growth (locus YGL078C, strain dbp3, stronger effect = lower value): 0.87 (active)
- normalized growth (locus YGL086W, strain mad1, stronger effect = lower value): 0.832 (active)
- normalized growth (locus YGL167C, strain pmr1, stronger effect = lower value): 0.978 (inactive)
- normalized growth (locus YGL173C, strain kem1, stronger effect = lower value): 0.927 (inactive)
- normalized growth (locus YGL227W, strain vid30, stronger effect = lower value): 0.985 (inactive)
- normalized growth (locus YGL240W, strain doc1, stronger effect = lower value): 0.945 (inactive)
- normalized growth (locus YGL248W, strain PDE1, stronger effect = lower value): 0.81 (active)
- normalized growth (locus YGL253W, strain hxk2, stronger effect = lower value): 0.971 (inactive)
- normalized growth (locus YGR135W, strain pre9, stronger effect = lower value): 0.836 (active)
- normalized growth (locus YGR229C, strain SMI1, stronger effect = lower value): 0.504 (active)
- normalized growth (locus YGR252W, strain gcn5, stronger effect = lower value): 0.682 (active)
- normalized growth (locus YHR013C, strain ard1, stronger effect = lower value): 1.15 (inactive)
- normalized growth (locus YHR027C, strain rpn1, stronger effect = lower value): 0.979 (inactive)
- normalized growth (locus YHR030C, strain SLT2, stronger effect = lower value): 0.691 (active) and 0.969 (inactive)
- normalized growth (locus YHR079C, strain IRE1 (second series), stronger effect = lower value): 0.802 (active)
- normalized growth (locus YHR079C, strain IRE1, stronger effect = lower value): 0.982 (inactive)
- normalized growth (locus YHR094C, strain hxt1, stronger effect = lower value): 0.968 (inactive)
- normalized growth (locus YHR129C, strain ARP1, stronger effect = lower value): 0.841 (active)
- normalized growth (locus YHR142W, strain chs7, stronger effect = lower value): 0.943 (inactive)
- normalized growth (locus YHR200W, strain rpn10, stronger effect = lower value): 0.845 (active)
- normalized growth (locus YIL066C, strain RNR3, stronger effect = lower value): 0.9 (inactive)
- normalized growth (locus YIL073C, strain SPO22, stronger effect = lower value): 0.976 (inactive)
- normalized growth (locus YIL125W, strain kgd1, stronger effect = lower value): 0.858 (active)
- normalized growth (locus YIR030C, strain dcg1, stronger effect = lower value): 0.958 (inactive)
- normalized growth (locus YJL092W, strain hpr5, stronger effect = lower value): 0.971 (inactive)
- normalized growth (locus YJL095W, strain BCK1 (second series), stronger effect = lower value): 0.944 (inactive)
- normalized growth (locus YJL095W, strain BCK1, stronger effect = lower value): 0.497 (active) and 0.978 (inactive)
- normalized growth (locus YJL115W, strain asf1, stronger effect = lower value): 0.984 (inactive)
- normalized growth (locus YJL129C, strain trk1, stronger effect = lower value): 0.9 (inactive)
- normalized growth (locus YJL134W, strain LCB3, stronger effect = lower value): 0.998 (inactive)
- normalized growth (locus YJL154C, strain vps35, stronger effect = lower value): 0.969 (inactive)
- normalized growth (locus YJL164C, strain tpk1, stronger effect = lower value): 0.972 (inactive)
- normalized growth (locus YJL166W, strain qcr8, stronger effect = lower value): 0.915 (inactive)
- normalized growth (locus YJL168C, strain set2, stronger effect = lower value): 0.979 (inactive)
- normalized growth (locus YJL187C, strain SWE1 (second series), stronger effect = lower value): 0.814 (active)
- normalized growth (locus YJR043C, strain POL32, stronger effect = lower value): 0.971 (inactive)
- normalized growth (locus YJR066W, strain TOR1, stronger effect = lower value): 0.931 (inactive)
